# Measured values published in PubChem BioAssay.
# Results filed as inconclusive are left out. Activity calls are given as the source filed them. Cut-off read from the data, not from the text of the source, unless noted: active = inhibition above about 30%; inactive = the rest.
# Assays:
# [1] = SK-BR-3 cell growth inhibitors, pilot screen, 24 h, human (AID 572;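 active = viability at or below 10% of carrier control in both of two separate runs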;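 note: compound exposure lasted between 18 and 24 h rather than exactly 24 h; 100% = carrier-treated control wells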); conditions: SK-BR-3 viability, CellTiter-Glo luminescence, at 10 µM, stronger effect = lower value
# [2] = HUVEC growth inhibition – cell-based, human, primary screen (AID 575;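 active = viability at or below 30% in both replicate assays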;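 note: 100% = median of untreated cell wells with 0.1% DMSO on each plate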); conditions: HUVEC proliferation, CellTiter-Glo luminescence, 72 h; at 10 µM; stronger effect = lower value
# [3] = reversal of MRP1-mediated doxorubicin resistance, pilot screen, H69AR cells, doxorubicin co-treatment (AID 601;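 active = viability loss from added drug above about 55%, and viability with drug at most 40%, in both replicates, limit read from the data, passing the limit was not always enough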); conditions: CellTiter-Glo, 72 h, at 10 µM; for differential viability (reversal): stronger effect = higher value
# [4] = 384-well plate pilot, post-Golgi transport modulator project, inhibition of yeast transport mutant growth (AID 636; in the data active = inhibition above about 31%); conditions: absorbance 615 nm, about 18 h, stronger effect = higher value
# [5] = growth suppression of yeast trafficking mutant, preliminary HTS, modulators of trafficking downstream of Golgi apparatus project, 1536-format plate, OD 615 nm (AID 637); conditions: yeast transport mutant growth, absorbance 615 nm, 18 h; stronger effect = higher value
# [6] = OD615 S. cerevisiae growth inhibition, permissive medium, pilot counter-assay, permissive growth control for S. cerevisiae lifespan shortening project (AID 705;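 active = growth inhibition above 25% in both replicates, a cutoff set 3 SD above the mean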); conditions: OD615, 24 h, at 10 µM, stronger effect = higher value
# [7] = Restrictive medium S. cerevisiae growth inhibition, OD615, pilot screen of yeast lifespan reduction project, restrictive growth control (AID 706;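 active = growth inhibition above a set limit, 3 SD over mean compound inhibition, in both replicates, cut at about 43% in these data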;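 note: modified DeaD lifespan yeast strain shifted to restrictive glucose medium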); conditions: OD615, 48 h, at 10 µM, stronger effect = higher value
# [8] = viability gain of MRP-1-high H69AR cells under doxorubicin, pilot screen, MRP-1 activator project, CellTiter-Glo, duplicate (AID 807;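 active = viability increase at or above a cutoff of the median across tested compounds plus 3 SD, cut at about 8.5% in these data, passing the limit was not always enough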;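 note: compound pretreatment 18-22 h then 72 h combined with doxorubicin; 0% = doxorubicin alone and 100% = vehicle without doxorubicin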); conditions: H69AR viability with doxorubicin, CellTiter-Glo luminescence; at 10 µM; stronger effect = higher value
# [9] = growth suppression of beta-catenin knockout HCT116, pilot screen, human colon tumor cells (AID 823;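 active = cell viability at or below a set limit in both duplicate runs, the limit being the all-compound median minus 4 SD, cut at about 23% in these data, passing the limit was not always enough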;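 note: 0% = wells killed by 20 µM Hyamine and 100% = untreated DMSO cell wells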); conditions: CellTiter-Glo, 60 h, at 10 µM, stronger effect = lower value
# [10] = growth suppression of PTEN-deleted HCT116, pilot screen, cell-based, HCT116 clonal line, CellTiter-Glo (AID 824;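 active = viability at or below 27.92% in each of two runs, the all-compound median minus 4 SD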;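 note: 0% = 20 µM Hyamine control and 100% = vehicle cell control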); conditions: 60 h, at 10 µM, stronger effect = lower value
# [11] = inhibitors of the yeast RAM network, pilot screen, dse1pr::URA3 reporter, 5-FOA selection (AID 869;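 active = inhibition over a set limit, the all-compound mean plus 3 SD, in both replicate runs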;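 note: 0% = DMSO wells with no growth and 100% = 10 µM 1-NA-PP1 with full growth; RAM network block rescues cells from 5-FOA so hits raise OD615 growth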); conditions: S. cerevisiae dse1pr::URA3 5-FOA growth, OD615, 2 d; at 10 µM; stronger effect = higher value; strain carries analog-sensitive mutant Cbk1 kinase
# [12] = RAM signaling pathway blockade in yeast – S. cerevisiae, Pdr1DBD-CYC8 efflux-inhibited sensitized strain, primary screen (AID 1298;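 active = RAM network inhibition above 8.4% in each of two replicates, 3 SD over the compound average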;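 note: 0% = DMSO untreated cells without growth and 100% = 10 µM 1-NA-PP1 full growth; higher means more yeast growth rescued from 5-FOA killing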); conditions: S. cerevisiae cbk1-as DSE1-URA3 strain, 5-FOA growth OD615, 2 d; at 50 µM; stronger effect = higher value
# [13] = growth inhibitors of H69AR lung tumor, primary screen, human, duplicate replicates (AID 580;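 active = viability at or under a set limit in both replicates, limit being median viability minus 3 SD, cut at about 48% in these data, passing the limit was not always enough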;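 note: 100% = mean luminescence of untreated wells and 0% = no signal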); conditions: H69AR lung tumor cells viability, ATP luminescence, 72 h; at 10 µM; stronger effect = lower value
# [14] = H69AR cells + 2 uM doxorubicin, measured here: viability with 2 uM doxorubicin, stronger effect = lower value
# [15] = H69AR cells, compound alone cytotoxicity
Compound,viability [1],viability [2],differential viability (reversal) ([3]; H69AR cells + 2 uM doxorubicin),"viability [3, 14] [%]","viability [3, 15] [%]",inhibition [4],inhibition [5],growth inhibition [6],growth inhibition [7],viability increase [8],viability [9],viability [10],inhibition [11],RAM network inhibition [12],viability [13]
Cc1ccc(C)n1-c1ccc(-n2cnnn2)cc1,103% (inactive),97.5% (inactive),-24.2% (inactive),76.6,52.4,-3.47% (inactive),-1.09% (inactive),-9.52% (inactive),0.21% (inactive),-7.7% (inactive),9.95% (active),10.3% (active),1.65% (inactive),5.78% (inactive),
Cc1cc(NC(=O)CS(=O)(=O)c2cn(Cc3ccccc3Cl)c3ccccc23)no1,92% (inactive),79.2% (inactive),11.1% (inactive),81,92.1,-5.2% (inactive),5.82% (inactive),-4.35% (inactive),-0.555% (inactive),-2.24% (inactive),,47.8% (inactive),2.17% (inactive),3.11% (inactive),92.1% (inactive)
O=C(O)CC(C(=O)Nc1cccc(C(F)(F)F)c1)C1CCCO1 (stereo not drawn),76% (inactive),108% (inactive),3.26% (inactive),94.3,97.6,-3.33% (inactive),-8% (inactive),-10.5% (inactive),-6.54% (inactive),1.01% (inactive),104% (inactive),100% (inactive),-0.115% (inactive),2.56% (inactive),97.6% (inactive)
CCOC(=O)Cn1c(CN(C)Cc2ccccc2)nc2c1c(=O)n(C)c(=O)n2C,94% (inactive),112% (inactive),-9.54% (inactive),96.6,87.1,-7.43% (inactive),0.18% (inactive),-28.8% (inactive),-4.63% (inactive),-2.98% (inactive),82.9% (inactive),,0.24% (inactive),-0.42% (inactive),87.1% (inactive)
COC(=O)c1[nH]c2c(c1C)C(=O)CC(c1cc(OC)ccc1OC)C2 (stereo not drawn),98.5% (inactive),,-37% (inactive),51.9,14.9,-6.8% (inactive),-6.33% (inactive),-10.4% (inactive),-8.8% (inactive),-5.77% (inactive),34.6% (inactive),29.4% (inactive),,1.94% (inactive),14.9% (active)
Cc1ccc2c(c1)C1CCCC3C1N2CC(=O)N3Cc1ccccc1 (stereo not drawn),117% (inactive),,-5.75% (inactive),81.3,75.5,0.27% (inactive),0.97% (inactive),-8.15% (inactive),-24.9% (inactive),-0.44% (inactive),,53.3% (inactive),2.56% (inactive),7.32% (inactive),75.5% (inactive)
FC(F)(F)c1cc(-c2ccco2)nc(NCc2ccco2)n1,119% (inactive),101% (inactive),-15.6% (inactive),77.8,62.2,-2.7% (inactive),24.2% (inactive),3.24% (inactive),-11.4% (inactive),-6.31% (inactive),,59.1% (inactive),1.14% (inactive),-0.41% (inactive),62.2% (inactive)
CC(Sc1n[nH]c(=O)[nH]c1=O)C(=O)OCc1ccccc1 (stereo not drawn),94% (inactive),116% (inactive),11.6% (inactive),88.3,99.9,-5.6% (inactive),-0.18% (inactive),-21.9% (inactive),-8.41% (inactive),0.49% (inactive),103% (inactive),98.5% (inactive),1.66% (inactive),5.73% (inactive),99.9% (inactive)
COc1cccc2cc(C(=O)Nc3cccnc3N3CCOCC3)c(=O)oc12,,101% (inactive),10.1% (inactive),84.2,94.3,-4.03% (inactive),3.65% (inactive),-8.22% (inactive),-21.8% (inactive),-3.74% (inactive),101% (inactive),98.8% (inactive),3.31% (inactive),1.45% (inactive),94.3% (inactive)
O=C(CCCCCn1c(=O)[nH]c2ccsc2c1=O)N1CCCCC1,,102% (inactive),5.84% (inactive),89.2,95,-2.5% (inactive),7.62% (inactive),1.02% (inactive),-1.91% (inactive),-1.28% (inactive),96.9% (inactive),99% (inactive),0.36% (inactive),-0.43% (inactive),95% (inactive)
CCn1cc(C(=O)NCC2COc3ccccc3O2)c2cc(OC)c(OC)cc2c1=O (stereo not drawn),,77.5% (inactive),0.385% (inactive),79,79.3,-6.05% (inactive),0.16% (inactive),-11.4% (inactive),-33.2% (inactive),-4.69% (inactive),97.9% (inactive),86.7% (inactive),0.96% (inactive),3.33% (inactive),79.3% (inactive)
O=C1CC(c2ccco2)CC(O)=C1C=NCCN1CCNCC1 (stereo not drawn),,103% (inactive),3.35% (inactive),92.3,95.6,0.13% (inactive),5.56% (inactive),-10.2% (inactive),3.51% (inactive),0.26% (inactive),91% (inactive),101% (inactive),0.405% (inactive),1.52% (inactive),95.6% (inactive)
Cc1nnc(N(Cc2ccco2)C(=O)c2cccc(C#N)c2)s1,,84.1% (inactive),-3.37% (inactive),97.9,94.6,-1.69% (inactive),-6.35% (inactive),-6.52% (inactive),6.42% (inactive),-0.66% (inactive),103% (inactive),98.5% (inactive),1.8% (inactive),4.13% (inactive),94.6% (inactive)
COC(=O)C1CCN(C(=O)CSc2nnc(-c3ccncc3)o2)CC1,,101% (inactive),-7.18% (inactive),89,81.8,1.43% (inactive),19.1% (inactive),-0.605% (inactive),-6.21% (inactive),1.44% (inactive),102% (inactive),102% (inactive),1.91% (inactive),-1.1% (inactive),81.8% (inactive)
c1ccc2c(c1)ccc1nnc(-c3ccc4c(c3)OCO4)n12,,98.7% (inactive),4.88% (inactive),91.1,96,-1.82% (inactive),3.33% (inactive),-7.74% (inactive),2.03% (inactive),-5.23% (inactive),93.7% (inactive),90.9% (inactive),1.31% (inactive),1.81% (inactive),96% (inactive)
O=c1cc(-c2ccco2)oc2ccc(Cl)cc12,,111% (inactive),12.5% (inactive),85.9,98.4,-2.6% (inactive),4.76% (inactive),-19.4% (inactive),-2.54% (inactive),-2.08% (inactive),96.9% (inactive),98.2% (inactive),0.61% (inactive),6.02% (inactive),98.4% (inactive)
CCCN1CCN(C(=O)c2cn(CC(C)C)c(=O)c3cc(OC)c(OC)cc23)CC1,,93.1% (inactive),-0.945% (inactive),78.9,78,-4.74% (inactive),4.92% (inactive),-19.2% (inactive),-0.27% (inactive),-2.46% (inactive),100% (inactive),88.4% (inactive),2.42% (inactive),2.08% (inactive),78% (inactive)
COCCn1c(=O)[nH]c2cc(C(=O)N3CCN(c4ccccc4OC)CC3)ccc2c1=O,,110% (inactive),-5.65% (inactive),91.4,85.8,-4.87% (inactive),0.32% (inactive),-3.6% (inactive),-7.11% (inactive),-0.61% (inactive),104% (inactive),99% (inactive),1.2% (inactive),6.96% (inactive),85.8% (inactive)
CCCCC(NC(C)=O)c1nc2ccccc2n1CCC (stereo not drawn),,93.9% (inactive),10.6% (inactive),89.7,100,1.32% (inactive),7.62% (inactive),-5.8% (inactive),-2.95% (inactive),-0.99% (inactive),93.6% (inactive),93.3% (inactive),1.44% (inactive),-0.69% (inactive),100% (inactive)
CC(C(=O)Oc1ccc2c(c1)OCO2)N1C(=O)c2ccccc2C1=O (stereo not drawn),,79.5% (inactive),-10.1% (inactive),94.4,84.3,-1.69% (inactive),1.27% (inactive),-0.745% (inactive),13.1% (inactive),-1.6% (inactive),99.3% (inactive),105% (inactive),1.38% (inactive),0.12% (inactive),84.3% (inactive)
COc1cccc(N2CCN(c3c4c(nc5ncnn35)CCC4)CC2)c1,,68.7% (inactive),10.4% (inactive),76.5,86.9,-4.55% (inactive),8.73% (inactive),-0.38% (inactive),16.8% (inactive),-1.17% (inactive),77.5% (inactive),92.9% (inactive),0.465% (inactive),4.78% (inactive),86.9% (inactive)
O=C(NCCN1CCN(c2ccccc2)CC1)c1ccc(NC(=O)C2CCCO2)cc1 (stereo not drawn),,96.9% (inactive),8.13% (inactive),100,108,-3.82% (inactive),-0.48% (inactive),-5.63% (inactive),-8.76% (inactive),-1.13% (inactive),95.6% (inactive),101% (inactive),1.66% (inactive),2.86% (inactive),108% (inactive)
